# D2 ag-1: agonists of human D2 dopamine receptor; 0.53% of 340,000 active; activation, % at 2 µM; P14416; HEK293 T-REx D2 cells, calcium flux agonist mode; AID 485358;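 active = activation over 3 SD above normal in the single-dose calcium agonist read, cut at about 30% in these data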; note: 0% is about no effect
# Target sequence (P14416 whole entry, looked up): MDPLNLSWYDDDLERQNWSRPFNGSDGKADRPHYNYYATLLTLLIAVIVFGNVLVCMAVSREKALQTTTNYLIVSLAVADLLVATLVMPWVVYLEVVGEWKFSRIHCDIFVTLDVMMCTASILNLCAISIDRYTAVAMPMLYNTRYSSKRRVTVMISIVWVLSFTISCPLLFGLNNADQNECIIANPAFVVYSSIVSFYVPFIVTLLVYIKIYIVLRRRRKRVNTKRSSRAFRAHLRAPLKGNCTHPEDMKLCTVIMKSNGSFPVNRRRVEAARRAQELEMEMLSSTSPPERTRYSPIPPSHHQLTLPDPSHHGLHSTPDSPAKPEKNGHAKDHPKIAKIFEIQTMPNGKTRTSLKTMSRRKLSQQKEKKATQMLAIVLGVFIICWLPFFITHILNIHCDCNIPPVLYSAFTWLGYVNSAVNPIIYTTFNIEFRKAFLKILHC
#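 Tetracycline-induced HEK293 Trex cells with D2 receptor force-coupled to calcium signaling, plated overnight at 30 C and loaded with no-wash calcium dye. Calcium flux read kinetically for 180 s after compound addition; responses flag agonists.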
# D2 PAM-1: positive allosteric modulators of human D2 dopamine receptor; 0.34% of 340,000 active; AID 485347; HEK293 T-REx D2, calcium flux, EC20 dopamine potentiation; potentiation, % at 10 µM; P14416;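 active = potentiation over 3 SD above the plate norm, cut at about 30% in these data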; note: 0% is about no effect
#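 Cells plated with tetracycline inducer and held overnight at 30 C; calcium dye loaded 30–90 min at room temperature; baseline taken, compound added and read 180 s; EC20 dopamine then added and read 180 s.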
# D2 ag-2: activates the human D2 dopamine receptor. P14416. DiscoveRx PathHunter D2 beta-arrestin, luminescence, 90 min; 100% = 57 uM dopamine signal. activation, % (test concentration not listed). 0.084% of 360,000 active; in the data active = activation above about 40%; inconclusive = between about 15% and that limit
#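 DiscoveRx PathHunter D2 beta-arrestin cells (2,100/well) attached overnight, then compound-stimulated 90 min at 37 C in HBSS/10 mM HEPES/0.1% Tween-20 buffer; beta-galactosidase complementation read by luminescence after 1 h at ambient temperature. Dopamine 57 uM final (EC100) as control.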
# D2 PAM-2: human D2 receptor positive allosteric modulation. 0.23% of 360,000 active. potentiation, % (test concentration not listed). DiscoveRx D2 beta-arrestin cells, luminescence, 90 min; 100% = 57 uM dopamine signal. P14416; in the data active = potentiation above about 50%; inconclusive = mostly about 30% to 49%
#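 PathHunter D2 cells, attached overnight at 37 deg C, received compound in DMSO plus dopamine at EC20 (50 nM final) for 90 min at 37 deg C. Beta-arrestin recruitment was read as luminescence after 1 h with detection reagent at ambient temperature.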
# D2 antagonist: D2 dopamine receptor (human) antagonism; P14416; HEK293 TREx D2 cells, calcium flux, dopamine EC80; inhibition, % at 10 µM; 2% of 340,000 active; in the data active = inhibition above about 30%; inactive = below that, where a call was filed; note: 0% is about no effect
#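 Dopamine at EC80 is the agonist stimulus; test compounds precede it by 180 s. Calcium flux read kinetically in a force-coupled, inducible HEK293 T-REx D2 cell line.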
# * marks the source's active call; other numbers are inactive results; ? = inconclusive; · = no result shown. Hits are enriched below; roughly 2.4% of the tested compounds scored in any of these assays.
SMILES,D2 ag-1,D2 PAM-1,D2 ag-2,D2 PAM-2,D2 antagonist
O=C(N/N=C/c1ccc(N2CCCC2)c([N+](=O)[O-])c1)c1cccnc1,1,-17,-1,-4,41*
COc1cc(C(=O)NCc2ccc(OCCN(C)C)cc2)cc(OC)c1OC,0,-21,-4,-38,72*
Cc1cc(C)c(S(=O)(=O)Nc2cccc(-c3cn4ccccc4n3)c2)c(C)c1,0,7,·,·,·
COc1ccc(-n2c(CCC(=O)O)ccc2-c2ccc(F)cc2)c(OC)c1,0,32*,1,-10,7
CCOC(=O)c1c(Nc2ccc(C)c(C)c2)nnc(-c2ccccc2)c1-c1ccccc1,-1,1,·,·,·
O=C(c1ccccc1Cl)N1CCNCC1,-1,-2,-2,-5,-8
CCOC(=O)c1c(C)oc2c1c(C(c1ccncc1)N1CCOCC1)c(O)c1ccccc12 (stereo unspecified),0,·,8,69*,-7
COc1ccc(C(=O)NCC(C)C)c(OC)c1,1,44*,-1,-3,-6
Cc1oc(-c2ccc(Cl)cc2)nc1CSCC(=O)NC1CCN(Cc2ccccc2)CC1,0,-10,-3,-34,56*
CN1C(=O)/C(=C\c2ccc(OC(=O)c3ccco3)cc2)SC1=S,1,10,-4,-8,48*
COc1ccc(CN2CCN(C(=O)c3cccs3)CC2)cc1Br,·,·,15,3,·
O=C1c2ccccc2C(=O)N1Cc1ccco1,0,1,-1,-17,-2
CCOC(=O)N1CCN(C(=O)Nc2ccc3oc(C)nc3c2)CC1,1,·,7,?,44*
Cc1cc(NC(=O)c2ccccc2Cl)no1,0,26,-4,2,13
Cc1ccc(C)c(NS(=O)(=O)c2ccc(OCC(=O)N3CCOCC3)cc2)c1,0,-3,-4,-8,32*
COC(C[C@@H](O)CC(=O)[C@@H](C)OCc1ccccc1)OC,0,9,-3,-3,7
COC(=O)c1ccc(NC(=O)CCn2cnnn2)c(C)c1,0,-1,·,·,·
O=c1c2ccccc2n2nnnc2n1-c1ccccc1,1,32*,-2,-8,13
COc1cc(CNC2CCCC2)c(Br)cc1OC1CCCC1,1,-20,-18,-21,-3
COc1cc(NC(=O)c2noc3c2CC(C(C)(C)C)CC3)cc(OC)c1OC (stereo unspecified),-1,23,·,·,·
NC(=O)CCN1CCN(CCOC2Cc3cc(Cl)ccc3Sc3ccccc32)CC1 (stereo unspecified),0,-25,3,-37,94*
CC[C@H](C)[C@H](NC(=O)[C@H](Cc1ccc(O)cc1)NC(=O)[C@@H](N)C(C)C)C(=O)N[C@@H](Cc1cnc[nH]1)C(=O)N1CCC[C@H]1C(=O)N[C@@H](Cc1ccccc1)C(=O)O,2,7,6,-4,34*
COC(=O)c1sccc1S(=O)(=O)N(CC(=O)NCc1ccccc1)c1ccc(C)cc1,0,-7,·,·,·
CCOc1ccccc1NC(=O)c1cc2cc(C)ccc2n1C,-1,4,·,·,·
Cc1cc(NC(=O)CSc2nnc(-c3cccs3)n2N)no1,0,10,-2,-7,39*
SMILES,D2 ag-1,D2 PAM-1,D2 ag-2,D2 PAM-2,D2 antagonist
Oc1ccc(Nc2ccc3ccccc3c2)cc1,·,·,3,66*,·
Cc1ccc(CN(C(=O)COc2ccccc2[N+](=O)[O-])c2ccccn2)cc1,·,-27,·,·,·
Cc1cccc(CNC(=O)Cn2c(-c3cccs3)cc3ccccc32)c1,0,3,·,·,·
C/C(=C\C(=O)c1ccncc1)Nc1ccccc1O,·,·,10,50*,·
O=C(c1cc(-c2ccc(F)cc2)on1)N1CCCCCC1,-2,34*,-6,-4,10
CCCCn1c(-c2ccc(OC(F)F)cc2)nc2c1c(=O)[nH]c(=O)n2CC(C)C,-2,33*,3,0,-2
COCCSc1nnc(NC(=O)c2ccc([N+](=O)[O-])cc2)s1,·,11,-2,0,·
OCCN1CCN(CCCN2c3ccccc3Sc3ccc(Cl)cc32)CC1,1,-29,1,-30,86*
O=C(COC(=O)c1ccc(F)cc1F)NC1CC1,0,2,-3,-3,31*
O=C1N/C(=N\S(=O)(=O)Cc2ccccc2)S/C1=C/c1cc([N+](=O)[O-])ccc1O,59*,2,-9,-14,31*
COc1cccc(OC)c1C(=O)N1CCN(Cc2ccc3c(c2)OCO3)CC1,0,-2,-3,-10,20
CCN(CC)CCCNC(=O)C(C)Sc1nc(-c2ccccc2)cc(C(F)(F)F)n1 (stereo unspecified),0,-8,-3,-10,31*
O=C(NCCN1CCOCC1)c1ccc([N+](=O)[O-])cc1[N+](=O)[O-],1,0,7,50*,43*
O=C(Nc1nnc(SCc2ccc(F)cc2)s1)c1cnccn1,1,1,-3,-12,33*
C=CCc1ccc(OCC(O)CN2CCN(c3ccccc3OC)CC2)c(OC)c1 (stereo unspecified),-1,7,5,-12,7
O=C(NC1CCCCC1)c1ccc(CS(=O)(=O)Cc2ccccc2F)o1,1,-1,-1,-4,44*
Cc1cc(C)c(Cn2c(C)c(CNCCCc3ccccc3)c(C(=O)O)c2C)c(C)c1,-1,1,·,·,·
COc1ccccc1NC(=O)NCC(=O)Nc1ccc(F)c(F)c1,·,·,-2,-12,·
CCN(CC)C(=O)Cn1c(=O)n(-c2ccc(Cl)cc2)c(=O)c2c3c(sc21)CCCCC3,-1,-1,·,·,·
CCOC(=O)c1ccn(-c2nc(-c3cccc(OC)c3)cc(C(F)(F)F)n2)n1,-1,-6,·,·,·
COc1ccc(C)cc1NC(=O)C(NS(=O)(=O)c1cccs1)c1ccccc1 (stereo unspecified),·,0,·,·,·
COc1ccc(Cc2nnc(NC(=O)c3c(-c4ccccc4)noc3C)s2)cc1OC,2,3,·,·,3
O=C(c1cccc(S(=O)(=O)N2CCCCC2)c1)N1CCOCC1,0,-1,-3,-13,10
COc1ccc(N2CCN(C(=O)c3nc(-c4ccc(Cl)cc4)n4c3CCCCC4)CC2)cc1,-1,2,·,·,·
O=C(NC1CCCC1)c1cccc2c1C(=O)c1ccc(N3CCCCC3)cc1S2(=O)=O,4,37*,-7,-4,20
COc1ccc(C(CCN2CCCC(C)C2)c2c(OC)cc(OC)c3c2OC(=O)CC3c2cc(OC)c(OC)c(OC)c2)cc1 (stereo unspecified),0,-27,2,-23,52*

# Screening data: PubChem BioAssay, National Center for Advancing Translational Sciences (NCATS)
